Records with an inconclusive call do not appear. The source made the active and inactive calls. Unless noted, the call rests on the fitted dose curve; in most records, active means well fitted curve in the direction sought with a large enough effect; inconclusive means small, poorly fitted or top-dose-only effect, or another doubt; inactive means no such curve, though single readings can be large; an effect the other way counts as inactive or inconclusive.

In experiment [1] the target is Cytochrome P450 2D6 (Homo sapiens) (UniProt P10635). The experiment can be described thus: Cytochrome P450 family 2 subfamily D member 6 (CYP2D6) small molecule antagonists: luciferase biochemical (cell-free) qHTS assay (AID 1645840; active means well fitted curve in the direction sought with a large enough effect in the repeat runs; an effect the other way counts as inactive or inconclusive; further: nearly all actives have a fitted effect of over 55% in size; on activity change, negative = inhibition: series mostly up to about 57 µM). In short, it runs like this:
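P450-Glo luminescent screen: recombinant CYP2D6 enzyme–proluciferin substrate mix preincubated with compound 10 min at room temperature, then NADPH regeneration added for 1 h at room temperature. Detection reagent added for 20 min; luciferin light read as relative luminescence units.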
(Quantitative high-throughput screening tests each substance at several concentrations.)

For experiment [2], the target named is Cytochrome P450 2C9 (Homo sapiens) (UniProt P11712). The experiment can be described thus: Cytochrome P450 family 2 subfamily C member 9 (CYP2C9) small molecule antagonists: luciferase biochemical (cell-free) qHTS assay (AID 1645842; active means well fitted curve in the direction sought with a large enough effect in the repeat runs; an effect the other way counts as inactive or inconclusive; further: nearly all actives have a fitted effect of over 55% in size; on activity change, negative = inhibition: series mostly up to about 57 µM). In short, it runs like this: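 Luminescence, after 20 min with luciferin detection reagent, reflected CYP2C9 turnover during a 1 h NADPH-driven reaction at 37C. Enzyme-substrate mix contained 0.4% bovine serum albumin and was preincubated with compound 10 min at room temperature.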

Experiment [3] in a line: Primary qHTS for inhibitors of nuclear receptor binding SET domain protein 2 (NSD2) in an isogenic RCH-ACV NSD2 p.E1099K mutant (9B) (AID 1645876). Further: nearly all actives have a fitted effect of over 70% in size.
Experiment [4] is described as follows: Primary qHTS for inhibitors of nuclear receptor binding SET domain protein 2 (NSD2) in an RCH-ACV wild type WT cells (2C) (AID 1645877). Further: nearly all actives have a fitted effect of over 70% in size.
On the % scale 0 is the no-effect control and ±100 the full control effect; potency means the concentration at half of the fitted maximal effect.

Sequence of Cytochrome P450 2C9 (Homo sapiens) (P11712 whole entry, looked up): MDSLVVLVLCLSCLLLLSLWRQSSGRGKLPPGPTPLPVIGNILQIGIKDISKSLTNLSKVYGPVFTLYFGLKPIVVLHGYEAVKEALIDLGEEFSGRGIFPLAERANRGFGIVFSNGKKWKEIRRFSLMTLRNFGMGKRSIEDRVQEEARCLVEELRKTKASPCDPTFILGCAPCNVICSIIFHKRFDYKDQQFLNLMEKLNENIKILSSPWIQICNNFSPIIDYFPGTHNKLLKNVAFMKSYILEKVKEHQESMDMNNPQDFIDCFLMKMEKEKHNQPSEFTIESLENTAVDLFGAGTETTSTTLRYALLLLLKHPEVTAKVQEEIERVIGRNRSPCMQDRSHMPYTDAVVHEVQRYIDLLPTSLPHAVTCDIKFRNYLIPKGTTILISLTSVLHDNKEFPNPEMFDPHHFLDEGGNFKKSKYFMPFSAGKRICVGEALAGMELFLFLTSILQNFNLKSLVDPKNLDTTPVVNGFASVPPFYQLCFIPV
Sequence of Cytochrome P450 2D6 (Homo sapiens) (P10635 whole entry, looked up): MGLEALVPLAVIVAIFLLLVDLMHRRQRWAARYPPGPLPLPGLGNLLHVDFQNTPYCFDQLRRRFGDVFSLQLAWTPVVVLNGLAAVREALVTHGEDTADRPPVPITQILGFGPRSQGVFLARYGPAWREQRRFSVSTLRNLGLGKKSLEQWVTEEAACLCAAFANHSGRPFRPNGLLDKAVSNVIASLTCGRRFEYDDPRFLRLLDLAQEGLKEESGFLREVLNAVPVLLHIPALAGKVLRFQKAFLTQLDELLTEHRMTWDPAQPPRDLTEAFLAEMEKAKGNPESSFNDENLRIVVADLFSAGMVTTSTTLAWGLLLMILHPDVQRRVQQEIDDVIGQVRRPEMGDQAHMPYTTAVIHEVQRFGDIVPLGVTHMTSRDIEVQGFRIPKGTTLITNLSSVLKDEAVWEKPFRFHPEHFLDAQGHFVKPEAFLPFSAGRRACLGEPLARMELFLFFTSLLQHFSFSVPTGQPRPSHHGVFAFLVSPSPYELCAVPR

Take `CC[N+](CC)(CC)CCOc1ccc(/C=C/c2ccccc2)cc1`: the Potency in experiment [1] was 0.617 µM (active); in experiment [3], 2.11 µM (active); in experiment [4], 1.88 µM (active). Further, the Potency result in experiment [2] was “inactive”.
For `CC1(C)[C@@H]2CC[C@@]1(C)C(=O)C2` the same measures were “inactive”, “inactive”, “inactive” and “inactive”.
For `CC(C)(C)C(=O)NCCCC(=O)O` the same measures were “inactive”, “inactive”, “inactive” and “inactive”.
For `COc1cc(C)c(Cc2cnc(N)nc2N)cc1OC` the same measures were “inactive”, “inactive”, “inactive” and “inactive”.
For the compound `N[C@@H](CSSC[C@H](N)C(=O)O)C(=O)O`, the figures for the activity change, negative = inhibition in experiment [1] and in experiment [2] were -1.65% [at 0.91 µM] (inactive) and 15.4% [at 0.91 µM] (inactive), respectively. In addition, the activity change, negative = viability loss in experiment [3] was -6.57% [at 0.588 µM] (inactive). Moreover, the activity change, negative = cell killing in experiment [4] was 2.98% [at 0.588 µM] (inactive).
Take `O=C1O[C@H](CO)[C@@H](O)[C@H](O)[C@H]1O`: the Potency result in experiment [1], in experiment [2], in experiment [3] and in experiment [4] was “inactive” each time.
Consider `COC(=O)[C@H]1[C@H]2C[C@@H]3c4[nH]c5cc(OC)ccc5c4CCN3C[C@H]2C[C@@H](OC(=O)COc2ccc(OC)cc2)[C@@H]1OC`, for which, in experiment [1], the Potency was 9.77 µM (active). Moreover, the Potency entry in experiment [2], in experiment [3] and in experiment [4] was “inactive” each time.
Regarding `CC1CC(OC(=O)C(O)c2ccccc2)CC(C)(C)N1C` (stereo unspecified), the Potency result in experiment [1], in experiment [2], in experiment [3] and in experiment [4] was “inactive” each time.
`CN(C)CCCO[C@@H]1[C@H]2OC(C)(C)O[C@H]2O[C@@H]1C(O)CO` (stereo partly specified): the Potency result in experiment [1], in experiment [2], in experiment [3] and in experiment [4] was “inactive” each time.
With `O=C1O[C@H]([C@@H](O)CO)C(O)=C1O`, the Potency result in experiment [1], in experiment [2], in experiment [3] and in experiment [4] was “inactive” each time.
Turning to `Oc1ccc(C(O)CNCCCCCCNCC(O)c2ccc(O)c(O)c2)cc1O` (stereo unspecified), the Potency entry in experiment [1], in experiment [2], in experiment [3] and in experiment [4] was “inactive” in each case.
Take `Nc1nc2c(ncn2CCC(CO)CO)c(=O)[nH]1`: the Potency result in experiment [1], in experiment [2], in experiment [3] and in experiment [4] was “inactive” in each case.
Consider `Oc1cn2c(n1)Nc1ccc(Cl)c(Cl)c1C2`, for which the Potency result in experiment [1], in experiment [3] and in experiment [4] was “inactive” each time. The Potency in experiment [2] was 6.74 µM (active).
In the case of `CC(C)(C)NCC(O)COc1ccc(NC(=O)NC2CCCCC2)cc1` (stereo unspecified), the Potency result in experiment [1], in experiment [2], in experiment [3] and in experiment [4] was “inactive” in each case.

The record behind these values is PubChem BioAssay (NCATS).
